Results on 16 compounds are retold here after the supplement of paper PMC8371130.

The test system of the test is HL-1. The test is described as follows: relative cell viability (CellTiter-Glo) vs DMSO control (% of DMSO control); higher = more viable cells. The method in brief: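 HL-1 mouse atrial cardiomyocytes were plated in 384-well plates at 1000 cells per well together with compounds at 40, 200, 1000 or 5000 nM in 0.01% DMSO. One day later, cells went to a hypoxic workstation (1% O2) for 48 h, then were reoxygenated for 24 h in a normal incubator, or stayed in normoxia for the same time. Cell viability was read by CellTiter-Glo luminescence and normalised to vehicle-treated control cells.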
A general note: ATP-based viability assays read luminescence as a measure of living cells.

Where [1] appears, read: oxygen condition: hypoxia 48 h (1% O2) + reoxygenation 24 h, 40 nM.
Where [2] appears, read: oxygen condition: hypoxia 48 h (1% O2) + reoxygenation 24 h, 200 nM.
Where [3] appears, read: oxygen condition: hypoxia 48 h (1% O2) + reoxygenation 24 h, 1000 nM.
Setting [4] is: oxygen condition: hypoxia 48 h (1% O2) + reoxygenation 24 h, 5000 nM.
Setting [5] is: oxygen condition: normoxia 72 h, 40 nM.
The mark [6] stands for this setting: oxygen condition: normoxia 72 h, 200 nM.
Where [7] appears, read: oxygen condition: normoxia 72 h, 1000 nM.
[8] abbreviates: oxygen condition: normoxia 72 h, 5000 nM.

Molecules are shown by their SMILES. Counter-ions that a name gives are not always drawn.

On to `CN1CCC(=C2c3ccccc3C=Cc3ccccc32)CC1` [Cyproheptadine HCl], for which the relative cell viability under setting [1] amounted to 97.1; the relative cell viability under setting [2] is 95.8; the relative cell viability under setting [3] turned out to be 102; the relative cell viability under setting [4] came to 110; the relative cell viability under setting [5] was determined as 100; the relative cell viability under setting [6] was 98.1. Also, the relative cell viability is, setting by setting: under setting [7], 102; under setting [8], 118.
Consider `CNS(=O)(=O)CCc1ccc2[nH]cc(C3CCN(C)CC3)c2c1` [Naratriptan HCl], for which the relative cell viability came out at 97.1 under setting [1]; 103 under setting [2]; 105 under setting [3]; 108 under setting [4]; 103 under setting [5]; 103 under setting [6]. Besides, the relative cell viability reads like this: under setting [7], 97.6; under setting [8], 111.
Take `CCCC1O[C@@H]2C[C@H]3[C@@H]4CCC5=CC(=O)C=C[C@]5(C)[C@H]4[C@@H](O)C[C@]3(C)[C@]2(C(=O)CO)O1` (stereo partly drawn) [Budesonide]: the relative cell viability under setting [1] came out at 95.2; the relative cell viability under setting [2] came to 102; the relative cell viability under setting [3] stood at 91.2; the relative cell viability under setting [4] came to 96.5; the relative cell viability under setting [5] came to 90.9; the relative cell viability under setting [6] turned out to be 83.5. The relative cell viability was 95.6 under setting [7] and 96.4 under setting [8].
In the case of `CCCC(=O)O[C@]1(C(=O)COC(C)=O)CC[C@H]2[C@@H]3C[C@H](F)C4=CC(=O)C=C[C@]4(C)[C@@]3(F)[C@@H](O)C[C@@]21C` [Difluprednate], the relative cell viability runs as follows: under setting [1], 83.3; under setting [2], 93.3; under setting [3], 92.2; under setting [4], 102; under setting [5], 90.8; under setting [6], 89. The relative cell viability is, setting by setting: under setting [7], 94.4; under setting [8], 102.
As to `CCCCc1nc(Cl)c(CO)n1Cc1ccc(-c2ccccc2-c2nnn[nH]2)cc1` [Losartan potassium], the relative cell viability is, setting by setting: under setting [1], 111; under setting [2], 107; under setting [3], 114; under setting [4], 108; under setting [5], 103; under setting [6], 108. Besides, the relative cell viability by setting is: under setting [7], 108; under setting [8], 110.
Take `CC(CCc1ccc(O)cc1)NCC(O)c1ccc(O)cc1` (stereo not drawn) [Ractopamine HCl]: the relative cell viability was determined as 103 under setting [1]; 100 under setting [2]; 108 under setting [3]; 60.4 under setting [4]; 98.9 under setting [5]; 104 under setting [6]. For the same compound, the relative cell viability stood at 106 under setting [7] and 106 under setting [8].
For the compound `Cn1c(=O)c2c(ncn2CC2OCCO2)n(C)c1=O` [Doxofylline], the relative cell viability worked out at 101 under setting [1]; 111 under setting [2]; 122 under setting [3]; 113 under setting [4]; 108 under setting [5]; 111 under setting [6]. The relative cell viability runs as follows: under setting [7], 113; under setting [8], 122.
Regarding `CCN[C@H]1C[C@H](C)S(=O)(=O)c2sc(S(N)(=O)=O)cc21` [Dorzolamide HCL], the relative cell viability was determined as 111 under setting [1]; 105 under setting [2]; 104 under setting [3]; 111 under setting [4]; 117 under setting [5]; 106 under setting [6]. Further, the relative cell viability reads like this: under setting [7], 107; under setting [8], 121.
On to `CCCC(=O)[O-].[Na+]` [Sodium butyrate], for which the relative cell viability under setting [1] turned out to be 103; the relative cell viability under setting [2] came out at 101; the relative cell viability under setting [3] came to 99.4; the relative cell viability under setting [4] turned out to be 107; the relative cell viability under setting [5] is 98.7; the relative cell viability under setting [6] was determined as 99.2. Further, the relative cell viability is, setting by setting: under setting [7], 105; under setting [8], 107.
For `C[C@@H]1CCN(C(=O)CC#N)C[C@@H]1N(C)c1ncnc2[nH]ccc12` [Tofacitinib citrate], the relative cell viability runs as follows: under setting [1], 97; under setting [2], 104; under setting [3], 100; under setting [4], 107; under setting [5], 106; under setting [6], 102. Also, the relative cell viability by setting is: under setting [7], 98.7; under setting [8], 103.
With `CC(C)NCC(O)COc1ccc(COCCOC(C)C)cc1` (stereo not drawn) [Bisoprolol], the relative cell viability came out at 93.2 under setting [1]; 103 under setting [2]; 87.2 under setting [3]; 101 under setting [4]; 90.8 under setting [5]; 101 under setting [6]. The relative cell viability reads like this: under setting [7], 85.4; under setting [8], 108.
Turning to `Cc1cnc(C(=O)NCCc2ccc(S(=O)(=O)NC(=O)NC3CCCCC3)cc2)cn1` [Glipizide], the relative cell viability runs as follows: under setting [1], 109; under setting [2], 108; under setting [3], 108; under setting [4], 109; under setting [5], 106; under setting [6], 97.1. Besides, the relative cell viability by setting is: under setting [7], 106; under setting [8], 110.
As for `CO[C@@H]1[C@@H](OC(N)=O)[C@@H](O)[C@H](Oc2ccc3c(O)c(NC(=O)c4ccc(O)c(CC=C(C)C)c4)c(=O)oc3c2C)OC1(C)C` [Novobiocin sodium], the relative cell viability under setting [1] was determined as 100; the relative cell viability under setting [2] was found to be 102; the relative cell viability under setting [3] is 102; the relative cell viability under setting [4] was 110; the relative cell viability under setting [5] is 97.1; the relative cell viability under setting [6] amounted to 99.2. For the same compound, the relative cell viability came out at 101 under setting [7] and 113 under setting [8].
Take `CN1CC2c3ccccc3Oc3ccc(Cl)cc3C2C1` (stereo not drawn) [Asenapine]: the relative cell viability was found to be 105 under setting [1]; 104 under setting [2]; 108 under setting [3]; 106 under setting [4]; 111 under setting [5]; 101 under setting [6]. In addition, the relative cell viability runs as follows: under setting [7], 103; under setting [8], 111.
Regarding `CS(=O)(=O)c1ccc(C(=O)Nc2ccc(Cl)c(-c3ccccn3)c2)c(Cl)c1` [Vismodegib], the relative cell viability reads like this: under setting [1], 103; under setting [2], 107; under setting [3], 108; under setting [4], 117; under setting [5], 104; under setting [6], 110. In addition, the relative cell viability came out at 114 under setting [7] and 112 under setting [8].
`O=c1oc2cc(O)ccc2s1` [Tioxolone]: the relative cell viability runs as follows: under setting [1], 106; under setting [2], 104; under setting [3], 108; under setting [4], 110; under setting [5], 107; under setting [6], 109. For the same compound, the relative cell viability reads like this: under setting [7], 113; under setting [8], 106.
